Results filed as inconclusive are left out. Active and inactive are the calls of the source. Calls come from the whole dose curve; as a rule, active = well fitted inhibition curve with a large enough effect in the repeat runs; inconclusive = weak or mixed curves; inactive = no such curve, though single readings can be large or run the other way.
Assay: Comparison of Janus kinase inhibitors to block the type I interferon pathway in human skeletal muscle cells: JAK inhibition assay
Details: IFN pathway HiBiT reporter; series mostly up to 45.9 µM; activity change, negative = inhibition: at the top concentration
Excerpt: Assay Submitter: Travis B. Kinder Ph.D.
National Center for Advancing Translational Sciences (NCATS)
The family of Janus kinases (JAK1, JAK2, JAK3, TYK2) mediate signal transduction from cytokine receptors through phosphorylation and activation of intracellular signaling pathways and transcription factors. Small molecule antagonists of JAKs (jakinibs) have been developed with varying selectivity for the use in malignancies and immune regulation. […] We have assayed a library of 48 jakinibs for their ability to inhibit the JAK1/TYK2-dependent type I interferon (IFN) - major histocompatibility complex (MHC) class I pathway in human skeletal muscle cells genome-engineered to fuse a pro-luminescent HiBiT peptide to endogenous MHC class I.
The assay utilized CRISPR/Cas9 genome-engineered immortalized human myoblasts, C25cl48, where a pro-luminescent reporter HiBit was fused to the C-terminus of endogenous MHC class I allele HLA-B*08:01 (HLA-B HiBit myoblasts) (Kinder et al., 2020). HiBit is an 11 amino acid fragment of NanoLuc luminescent reporter (Promega Corporation), and when complexed to the larger LgBit fragment, the reconstituted enzyme produces light in the presence of furimazine substrate. Briefly, HLA-B HiBit myoblasts were plated into 1536-well plates, treated with 4.0 ng/ml human IFN-beta and 48 jakinibs in an 11-point, 1:3 titration with a high final concentration of 46 uM. After 24 hrs of treatment, cells were assayed by Nano-Glo HiBiT Lytic Detection System (Promega) and luminescence measured by a ViewLux 1430 Ultra HTS (Perkin Elmer).
Kinder TB, Dranchak PK, Inglese J. High-Throughput Screening to Identify Inhibitors of the Type I Interferon-Major Histocompatibility Complex Class I Pathway in Skeletal Muscle. ACS Chem Biol. 2020 Jul 17;15(7):1974-1986. doi: 10.1021/acschembio.0c00343
PROTOCOL TABLE (as described by Inglese et al., 2007)
SEQUENCE No. (e.g., 1, 2, 3, etc.); PARAMETER (e.g., Cells, Incubation, Reagent, etc.); VALUE; DESCRIPTION
1a; Cells; 5 uL; Seed 250 cells/well with a Multidrop Combi (Thermo Scientific) into two Greiner 1536 well white/solid bottom, high base, TC plates (789173-F) in 5 ul/well of growth medium (GM) without dexamethasone into columns 1+2
1b; Cells; 5 uL; Seed 250 cells/well with a Multidrop Combi (Thermo Scientific) into two Greiner 1536 well white/solid bottom, high base, TC plates (789173-F) in 5 ul/well of GM without dexamethasone + 4 ng/ml IFN-beta into columns 3 - 48. Add metal lids with gas-exchange holes
2; Incubate; 30 min; Incubate at 37C, 5% CO2, 95% RH
3; Compounds; 23 nl; Transfer DMSO control and library compounds in DMSO with Pin Tool (Wako)
4; Incubate; 24 hrs; Incubate at 37C, 5% CO2, 95% RH
5; Dispense; 2.5 ul; Add HiBit lytic reagent with a BioRAPTR FRD (Beckman Coulter)
6; Incubate; 10 min; Incubate in the dark at ambient temperature for lysis
7; Detector; 5 sec; Measure luminescence with ViewLux 1430 Ultra HTS (Perkin Elmer). Settings: Exposure = 5 sec, Gain = High, Speed = Slow, Binning = 2X
NOTES (numbers refer to sequence above)
1; HLA-B HiBit myoblasts cultured in GM - 4:1 ratio DMEM Glutamax (Thermo Fisher, 10566) : M199 (Thermo Fisher, 11150), 10% FBS (Hyclone Standard), 1% Pen/Strep, 50 ug/ml fetuin, 10 ng/ml hEGF, 1 ng/ml bhFGF, 10 ug/ml insulin, 0.4 ug/ml dexamethasone (supplements from Promocell, C-39360). […] Recombinant human IFN-beta (Peprotech, 300-02BC) was reconstituted in water, diluted in GM, and aliquots stored at -80C until day of use.
3; Control plate contained DMSO in columns 1 and 4, digitonin (Sigma, D141) cytotoxicity control in DMSO at 20 mM in column 2, and ruxolitinib (Selleckchem, S1378) inhibitor control in DMSO 16-point, 1:2 titration, high concentration = 17 mM in column 3. Digitonin and ruxolitinib stocks were reconstituted at 20 and 50 mM in DMSO and aliquots stored at -20C. Forty-eight compounds were added in an 11-point, 1:3 titration with a high final concentration of 46 uM by Pintool (Wako) from one library plates and one DMSO control plate
[…]

Row | SMILES | Potency | activity change, negative = inhibition
1 | N#CCC1(n2cc(-c3ncnc4[nH]ccc34)cn2)CN(C2CCN(C(=O)c3ccnc(C(F)(F)F)c3F)CC2)C1 | 0.861 µM (active) | –
2 | Cc1cc(Nc2cc(NC(=O)c3c(Cl)cccc3Cl)ccn2)nc(N)n1 | 2.16 µM (active) | –
3 | COc1nsc(NC(=O)N2C[C@H]3CC(N(C)c4ncnc5[nH]ccc45)C[C@H]3C2)n1 (some centres undefined) | 0.432 µM (active) | –
4 | Cc1cnc(Nc2ccc(CN3CCOCC3)cc2)nc1Nc1cccc(S(=O)(=O)NC(C)(C)C)c1 | 5.43 µM (active) | –
5 | CC[C@@](C)(Nc1ccnc(-c2c[nH]c3ncccc23)n1)C(=O)NCC(F)(F)F | 8.29 µM (active) | –
6 | Cc1cc(Nc2nc(N[C@@H](C)c3ccc(F)cc3)c(C#N)cc2F)n[nH]1 | 1.08 µM (active) | –
7 | Cc1oncc1C(=O)Nc1ccc(C(F)(F)F)cc1 | 17.2 µM (active) | –
8 | CC(=O)Nc1cc(Oc2ccc3c(nc(Nc4ccc(F)cc4F)n3C)c2C)ccn1 | 0.37 µM (active) | –
9 | NC(=O)c1nc(-c2c(F)cccc2Cl)oc1Nc1ccc(C(=O)N2CCOCC2)cc1 | 5.23 µM (active) | –
10 | CCS(=O)(=O)N1CCN(c2ccc(Nc3ncc(C(N)=O)c(NC4CC4)n3)cc2)CC1 | 0.93 µM (active) | –
11 | NC(=O)c1cnc2[nH]ccc2c1NC1C2CC3C[C@H]1CC(O)(C3)C2 (some centres undefined) | 1.72 µM (active) | –
12 | Cc1cnc(Nc2ccc(OCCN3CCCC3)cc2)nc1Nc1cccc(S(=O)(=O)NC(C)(C)C)c1 | 3.56 µM (active) | –
13 | C[C@@]12O[C@@H](C[C@]1(O)CO)n1c3ccccc3c3c4c(c5c6ccccc6n2c5c31)CNC4=O | 0.415 µM (active) | –
14 | [2H]C([2H])([2H])NC(=O)c1nnc(NC(=O)C2CC2)cc1Nc1cccc(-c2ncn(C)n2)c1OC | 0.0711 µM (active) | –
15 | Cn1cc(Nc2nccc(N3C[C@H]4CC[C@@H](C3)N4C(=O)[C@@H]3CC3(F)F)n2)cn1 | 3.56 µM (active) | –
16 | Cc1cc(Nc2cc(CN3CCOCC3)c3nc(C)c(Cc4ccc(Cl)cc4F)n3n2)n[nH]1 | 14.2 µM (active) | –
17 | C[C@@H]1CCN(C(=O)CC#N)C[C@@H]1N(C)c1ncnc2[nH]ccc12 | 2.16 µM (active) | –
18 | Cc1cc(Nc2nc(N[C@@H](C)c3ncc(F)cn3)ncc2Cl)n[nH]1 | 1.47 µM (active) | –
19 | C1=C/COCc2cc(ccc2OCCN2CCCC2)Nc2nccc(n2)-c2cccc(c2)COC/1 | 2.16 µM (active) | –
20 | CC[C@@H]1CN(C(=O)NCC(F)(F)F)C[C@@H]1c1cnc2cnc3[nH]ccc3n12 | 0.33 µM (active) | –

Row | SMILES | Potency | activity change, negative = inhibition
21 | Cc1cnc(Nc2cccc(CN3CCOCC3)c2)nc1Nc1cccc(S(=O)(=O)NC(C)(C)C)c1 | 10 µM (active) | –
22 | CCC[C@H](NC(=O)/C(C#N)=C/c1cccc(Br)n1)c1ccccc1 | 7.39 µM (active) | –
23 | CCS(=O)(=O)N1CC(CC#N)(n2cc(-c3ncnc4[nH]ccc34)cn2)C1 | 1.31 µM (active) | –
24 | O=C(Nc1nc2cccc(-c3ccc(CN4CCS(=O)(=O)CC4)cc3)n2n1)C1CC1 | 15.3 µM (active) | –
25 | N#CC[C@H](C1CCCC1)n1cc(-c2ncnc3[nH]ccc23)cn1 | 0.861 µM (active) | –
26 | N#CCNC(=O)c1ccc(-c2ccnc(Nc3ccc(N4CCOCC4)cc3)n2)cc1 | 4.48 µM (active) | –
27 | Cc1cnc(Nc2ccc(N3CCN(C)CC3)cc2)nc1Nc1cccc(S(=O)(=O)NC(C)(C)C)c1 | 2.43 µM (active) | –
28 | CCCS(=O)(=O)NC1CC(N(C)c2ncnc3[nH]ccc23)C1 (centres undefined) | 3.7 µM (active) | –
29 | N#C/C(=C\c1ccc(O)c(O)c1)C(=O)NCc1ccccc1 | – | -0.854% (inactive)
30 | CC1(C)CN(C(=O)c2ccc(-c3cccc4nc(NC(=O)C5CC5)nn34)cc2)C1 | 7.67 µM (active) | –
31 | Fc1cc(-c2cccc3ncc(-c4cnn(C5CCNCC5)c4)nc23)cc(F)c1CN1CCOCC1 | 17.9 µM (active) | –
32 | COc1cc2ncnc(Nc3ccc(O)cc3)c2cc1OC | – | -22.8% (inactive)
33 | CC(C)N(CCC(=O)c1ccc2ccccc2c1)Cc1ccccc1 | 14.2 µM (active) | –
34 | CNS(=O)(=O)CC1CCC(N(C)c2ncnc3[nH]ccc23)CC1 (centres undefined) | 4.66 µM (active) | –
35 | CC(C)(C)c1nc2c3cc[nH]c(=O)c3c3cc(F)ccc3c2[nH]1 | 1.26 µM (active) | –
36 | O=C(Nc1ccnc(NC(=O)C2CC2)c1)c1c(Cl)cccc1Cl | 4.48 µM (active) | –
37 | CN1CCN(c2cccc(Nc3nc4c(-c5ccc(S(C)(=O)=O)cc5)cccn4n3)c2)CC1 | 3.06 µM (active) | –
38 | C=CC(=O)N1C[C@H](Nc2ncnc3[nH]ccc23)CC[C@@H]1C | – | -26.6% (inactive)
39 | CN(C)c1ccc(Nc2nc(N)n(C(=O)c3c(F)cccc3F)n2)cc1 | 6.58 µM (active) | –
